PubChem BioAssay
For some assays here: Potency and affinity values are given separately. Records with an inconclusive call do not appear. Calls of active or inactive are those of the source.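 How the source made its calls, unless noted: active means falling signal with fitted half-maximal potency no higher than twice the top valid tested dose; inconclusive means poor fit quality, or flat fit spanning -70% to -30%; inactive means potency over limit, rising signal, or flat fit inside 30%.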

Legend:
[1] = small molecules captured by biotinylated probe aFSTL3 – biochemical, small-molecule microarray, fluorescence 635/667, stem cell growth factor project, primary screen (AID 1064); details: higher = more signal;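 further: measures binding of the biotinylated anti-FSTL3 antibody to printed compounds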
[2] = binders from COS7 lysate, DM2A8 probe, primary screen, torsin A project, cell lysate, small-molecule microarray, fluorescence 635/667 (AID 1065); details: higher = more signal, COS7 lysate expressing mutant human TOR1A
[3] = small molecules captured by biotinylated probe aFGF2 – biochemical, small-molecule microarray, fluorescence 635/667, stem cell growth factor project, primary screen (AID 1067); details: higher = more signal;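 further: measures binding of biotinylated aFGF2 protein to printed compounds on slides; z-score merges feature fluorescence and signal-to-noise across triplicate slides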
[4] = small molecules captured by biotinylated probe aFGF10 – biochemical, small-molecule microarray, fluorescence 635/667, stem cell growth factor project, primary screen (AID 1071); details: higher = more signal;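 further: score merges 667 nm spot intensity and signal to noise from triplicate slides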
[5] = molecular target: Neurogenic locus notch homolog protein 2 (Homo sapiens) (UniProt Q04721); test: small molecules binding Notch2 protein – biochemical, small-molecule microarray, 635 nm fluorescence, stem cell growth factors, primary screen (AID 1073); details: higher = more signal
[6] = molecular target: Pro-neuregulin-1, membrane-bound isoform (Homo sapiens) (UniProt Q02297); test: small molecules binding neuregulin-1 protein – biochemical, small-molecule microarray, fluorescence 635/667, psychiatric disease protein project, primary screen (AID 1075); details: NRG1 binding, 635 nm fluorescence, higher = more signal;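 further: score combines 667 nm spot fluorescence with signal to noise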
[7] = test system: Neuregulin-1 EGF-like domain; test: small molecules binding NRG1 EGF domain – biochemical, small-molecule microarray, 635 nm fluorescence, primary screen (AID 1081); details: higher = more signal;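 further: binding of the protein to compounds printed on small-molecule microarray slides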
[8] = FRG1 expression reporter modulators in myotubes – cell-based, C2C12 myotubes, firefly/Renilla luciferase, luminescence, FRG1 inhibition for FSHD, primary screen (AID 1084); details: FRG1 promoter luciferase, higher = more signal, called active from +8 up or from −8 down
[9] = small molecules captured by biotinylated probe aFST – biochemical, small-molecule microarray, fluorescence 635/667, stem cell growth factor project, primary screen (AID 1086); details: higher = more signal;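 further: score merges 667 nm fluorescence with signal-to-noise of each printed compound spot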
[10] = binders of probe aHhip on microarray, primary screen, stem cell growth factor project, biochemical, small-molecule microarray, fluorescence 635/667 (AID 1087); details: higher = more signal;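 further: score merges spot fluorescence at 667nm with spot signal to noise ratio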
[11] = test system: PRMT1 (protein arginine N-methyltransferase 1); test: small molecules binding arginine methyltransferase PRMT1 – biochemical, small-molecule microarray, 635 nm fluorescence, primary screen (AID 1088); details: higher = more signal;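 further: binding of Prmt1 protein to compounds spotted on small-molecule microarray slides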
[12] = growth effects on S. cerevisiae YJM789 – YJM789 clinical isolate, OD600, 24 h, basal, primary screen (AID 1089); details: higher = more signal, called active from +8 up or from −8 down;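 further: growth of clinical yeast isolate S. cerevisiae YJM 789 seeded 1000 cells per well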
[13] = S. pombe growth modifiers, basal conditions – strain 972, OD600, 24 h, no modulator, primary screen (AID 1090);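 further: basal condition with compound alone and no growth modifier present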; details: S. pombe 972 growth, higher = more signal, called active from +8 up or from −8 down
[14] = budding yeast growth modifiers under rapamycin – strain BY4716, OD600, 96 h, primary screen (AID 1091); details: S. cerevisiae BY4716 + rapamycin, higher = more signal, called active from +8 up or from −8 down
[15] = molecular target: Torsin-1A-interacting protein 2 (Homo sapiens) (UniProt Q8NFQ8); test: small molecules binding lysate-expressed LULL1 – cell lysate, human LULL1 lysate, 635/667 nm fluorescence, primary screen (AID 1092); details: small-molecule microarray, hLULL1 lysate binding, 635 nm fluorescence; higher = more signal;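 further: probe is lysate of COS7 cells overexpressing human LULL1; score merges per-feature 667 nm fluorescence with signal-to-noise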
[16] = optical density change of DRC41 E. coli – strain DRC41, OD650, 24 h, E. coli filamentation project, primary screen (AID 1093);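 further: MC1000 strain lacking acrAB efflux and sulA so SOS filamentation is blocked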; details: E. coli DRC41 growth, higher = more signal, called active from +8 up or from −8 down
[17] = probe aLefty2 binding to arrayed compounds – biochemical, biotinylated probe, 635/667 nm fluorescence, primary screen (AID 1094); details: small-molecule microarray, higher = more signal;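 further: score merges spot fluorescence near 667 nm with spot signal-to-noise ratio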
[18] = fungal growth arrest, C. neoformans – Alamar Blue, cherry-picks, dose response (AID 686998); details: Cryptococcus neoformans growth, 24 h; series mostly up to 35 µM
[19] = C. neoformans lysis by adenylate kinase leakage – AK release luminescence, cherry-picks, dose response (AID 687000;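 active means fitted dose curve reaches 40% lysis signal rise at or below the highest valid concentration tested for that sample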;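 further: luminescent detection of adenylate kinase leaking from lysed yeast; 0% = median neutral control signal and 100% = double that signal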); details: 4 h, 100% = twice the neutral-control signal; series mostly up to 15 µM
[20] = viability loss in HepG2 hepatoma cells – cell-based, cherry-picks, set 2, cytotoxicity control, dose response (AID 687002;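 active means a dose-response fit showing signal loss, with half-maximal concentration no higher than twice the top tested dose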); details: ATP luminescence (CellTiter-Glo), 48 h; series mostly up to 26 µM

Sequence of Pro-neuregulin-1, membrane-bound isoform (Homo sapiens) (Q02297 whole entry, looked up, the tested form may be a part, canonical isoform): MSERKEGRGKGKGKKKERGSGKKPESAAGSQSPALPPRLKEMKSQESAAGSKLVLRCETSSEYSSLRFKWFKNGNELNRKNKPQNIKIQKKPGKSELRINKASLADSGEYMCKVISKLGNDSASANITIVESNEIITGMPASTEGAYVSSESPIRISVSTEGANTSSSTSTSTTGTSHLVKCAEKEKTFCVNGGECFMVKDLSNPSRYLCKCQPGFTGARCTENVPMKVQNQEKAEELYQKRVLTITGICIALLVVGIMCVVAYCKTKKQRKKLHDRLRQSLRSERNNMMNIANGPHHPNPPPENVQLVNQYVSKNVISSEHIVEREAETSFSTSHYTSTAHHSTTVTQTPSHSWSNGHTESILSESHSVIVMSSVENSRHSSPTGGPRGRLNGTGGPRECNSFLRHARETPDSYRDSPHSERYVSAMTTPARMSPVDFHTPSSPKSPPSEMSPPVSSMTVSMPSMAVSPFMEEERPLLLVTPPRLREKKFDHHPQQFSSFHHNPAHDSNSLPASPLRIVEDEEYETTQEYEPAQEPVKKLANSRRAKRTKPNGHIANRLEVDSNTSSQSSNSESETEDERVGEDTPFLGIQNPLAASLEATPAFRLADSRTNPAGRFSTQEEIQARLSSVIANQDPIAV
Sequence of Torsin-1A-interacting protein 2 (Homo sapiens) (Q8NFQ8 whole entry, looked up): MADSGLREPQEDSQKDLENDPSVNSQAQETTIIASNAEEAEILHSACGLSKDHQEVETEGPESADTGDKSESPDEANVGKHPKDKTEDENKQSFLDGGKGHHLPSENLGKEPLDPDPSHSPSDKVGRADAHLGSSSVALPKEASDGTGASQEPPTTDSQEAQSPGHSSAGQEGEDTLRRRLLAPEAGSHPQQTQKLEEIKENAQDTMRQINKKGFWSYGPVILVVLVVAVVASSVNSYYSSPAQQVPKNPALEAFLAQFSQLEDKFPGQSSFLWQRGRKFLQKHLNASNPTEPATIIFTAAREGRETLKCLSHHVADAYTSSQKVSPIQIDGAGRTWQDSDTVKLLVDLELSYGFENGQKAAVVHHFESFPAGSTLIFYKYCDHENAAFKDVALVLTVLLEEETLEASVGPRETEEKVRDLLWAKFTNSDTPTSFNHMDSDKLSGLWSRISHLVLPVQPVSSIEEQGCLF
Sequence of Neurogenic locus notch homolog protein 2 (Homo sapiens) (Q04721 whole entry, looked up, canonical isoform): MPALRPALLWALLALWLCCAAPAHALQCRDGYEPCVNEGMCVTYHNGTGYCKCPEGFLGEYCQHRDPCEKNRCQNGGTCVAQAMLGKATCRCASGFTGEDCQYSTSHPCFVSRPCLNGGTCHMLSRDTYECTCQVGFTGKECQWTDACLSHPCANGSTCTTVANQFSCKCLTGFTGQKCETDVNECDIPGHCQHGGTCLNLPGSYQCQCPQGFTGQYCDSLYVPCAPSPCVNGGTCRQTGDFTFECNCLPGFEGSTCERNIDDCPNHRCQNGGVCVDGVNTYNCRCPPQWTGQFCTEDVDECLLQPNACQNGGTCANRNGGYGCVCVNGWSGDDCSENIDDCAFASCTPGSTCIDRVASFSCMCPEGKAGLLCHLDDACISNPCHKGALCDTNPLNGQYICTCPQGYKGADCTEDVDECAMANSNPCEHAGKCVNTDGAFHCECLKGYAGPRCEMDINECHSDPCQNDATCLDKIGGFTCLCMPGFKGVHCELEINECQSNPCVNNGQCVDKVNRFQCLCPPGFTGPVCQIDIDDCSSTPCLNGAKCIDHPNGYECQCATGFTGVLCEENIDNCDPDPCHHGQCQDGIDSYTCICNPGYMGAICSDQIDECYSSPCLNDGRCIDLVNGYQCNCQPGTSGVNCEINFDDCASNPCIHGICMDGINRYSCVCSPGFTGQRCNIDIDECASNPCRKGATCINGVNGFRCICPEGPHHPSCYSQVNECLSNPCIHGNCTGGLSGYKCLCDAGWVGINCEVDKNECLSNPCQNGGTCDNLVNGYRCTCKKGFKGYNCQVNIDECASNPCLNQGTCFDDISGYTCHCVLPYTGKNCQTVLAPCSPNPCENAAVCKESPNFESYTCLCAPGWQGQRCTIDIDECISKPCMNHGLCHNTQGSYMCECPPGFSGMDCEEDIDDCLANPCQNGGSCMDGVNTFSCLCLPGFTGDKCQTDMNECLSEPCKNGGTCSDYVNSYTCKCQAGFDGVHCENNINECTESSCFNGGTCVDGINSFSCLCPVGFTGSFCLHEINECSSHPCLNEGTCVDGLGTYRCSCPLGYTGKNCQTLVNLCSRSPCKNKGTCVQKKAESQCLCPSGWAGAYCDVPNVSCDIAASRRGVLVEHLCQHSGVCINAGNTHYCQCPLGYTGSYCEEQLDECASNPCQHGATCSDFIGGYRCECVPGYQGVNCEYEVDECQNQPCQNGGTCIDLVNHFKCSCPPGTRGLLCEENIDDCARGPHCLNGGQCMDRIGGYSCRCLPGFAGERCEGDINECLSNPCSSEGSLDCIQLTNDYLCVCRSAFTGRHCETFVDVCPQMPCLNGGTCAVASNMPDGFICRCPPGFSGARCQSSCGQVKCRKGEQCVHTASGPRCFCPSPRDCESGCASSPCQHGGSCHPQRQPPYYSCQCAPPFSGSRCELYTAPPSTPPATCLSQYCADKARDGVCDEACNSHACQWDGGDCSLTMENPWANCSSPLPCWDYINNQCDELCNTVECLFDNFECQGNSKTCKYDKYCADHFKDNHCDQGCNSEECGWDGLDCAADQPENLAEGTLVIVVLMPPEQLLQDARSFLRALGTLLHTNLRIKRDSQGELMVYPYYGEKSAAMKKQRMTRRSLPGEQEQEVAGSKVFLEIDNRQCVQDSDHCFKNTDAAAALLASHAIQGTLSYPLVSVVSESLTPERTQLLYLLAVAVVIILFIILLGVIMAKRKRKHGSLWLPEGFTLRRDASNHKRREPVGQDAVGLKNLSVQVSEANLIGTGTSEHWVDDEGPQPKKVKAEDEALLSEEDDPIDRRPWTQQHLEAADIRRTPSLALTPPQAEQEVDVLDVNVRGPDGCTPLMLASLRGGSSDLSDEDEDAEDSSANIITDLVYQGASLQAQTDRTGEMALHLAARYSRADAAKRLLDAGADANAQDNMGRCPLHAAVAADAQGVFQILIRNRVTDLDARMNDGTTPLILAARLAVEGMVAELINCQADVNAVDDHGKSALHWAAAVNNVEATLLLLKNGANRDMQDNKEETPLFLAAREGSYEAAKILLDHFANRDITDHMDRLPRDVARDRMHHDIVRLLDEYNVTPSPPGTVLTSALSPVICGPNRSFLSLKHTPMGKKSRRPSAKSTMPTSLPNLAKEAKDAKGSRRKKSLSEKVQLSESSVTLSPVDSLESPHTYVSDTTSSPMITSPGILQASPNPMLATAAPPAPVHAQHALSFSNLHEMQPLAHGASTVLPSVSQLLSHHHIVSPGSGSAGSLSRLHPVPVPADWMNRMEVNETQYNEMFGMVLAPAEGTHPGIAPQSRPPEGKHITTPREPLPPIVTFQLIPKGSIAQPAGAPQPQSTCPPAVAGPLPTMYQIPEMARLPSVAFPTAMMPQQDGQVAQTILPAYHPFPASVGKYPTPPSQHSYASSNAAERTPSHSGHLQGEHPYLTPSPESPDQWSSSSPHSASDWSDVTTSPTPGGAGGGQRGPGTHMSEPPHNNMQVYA

| Compound | composite z-score [1] | composite z-score [2] | composite z-score [3] | composite z-score [4] | composite z-score [5] | composite z-score [6] | composite z-score [7] | z-score [8] | composite z-score [9] | composite z-score [10] | composite z-score [11] | z-score [12] | z-score [13] | z-score [14] | composite z-score [15] | z-score [16] | composite z-score [17] | outcome [18] | outcome [19] | outcome [20] |
| --- | --- | --- | --- | --- | --- | --- | --- | --- | --- | --- | --- | --- | --- | --- | --- | --- | --- | --- | --- | --- |
| O=C1N(CCS(=O)(=O)c2ccccc2)Cc2ccccc2[C@@H]2OC(c3ccc(OCCCO)cc3)=N[C@]12Cc1ccccc1 | 1.02 | 0.397 | 0.196 | 0.849 | 1.5 | 1.84 | 1.39 | -2.88 (inactive) | 0.843 | -0.338 | 1.53 | 2.44 (inactive) | 1.46 (inactive) | 9.7 (active) | 3.4 | 0.552 (inactive) | 0.657 |  |  |  |
| CN(C[C@H]1N[C@@H](CO)[C@H]1c1ccc(-c2cccc(F)c2)cc1)S(C)(=O)=O |  |  |  |  |  |  |  |  |  |  |  |  |  |  |  |  |  | inactive | inactive |  |
| CNC(=O)C[C@H]1CC[C@H]2[C@@H](COc3ccc(NC(=O)Nc4cccc(C#N)c4)cc3C(=O)N2C)O1 |  |  |  |  |  |  |  |  |  |  |  |  |  |  |  |  |  | inactive | inactive | inactive |
| Cc1ccc(S[C@]2(C(=O)NC3CC3)CC(=O)N(Cc3ccccc3C(F)(F)F)[C@@H]2c2ccc(CO)cc2I)cc1 | 1.38 | 0.15 | -0.0139 | 0.152 | -1.13 | 0.37 | 1.2 | -0.967 (inactive) | 0.0584 | 0.219 | 0.279 | -1.31 (inactive) | -4.68 (inactive) | 2.34 (inactive) | 1.1 | -0.195 (inactive) | 0.244 |  |  |  |
| Cc1ccc(S[C@]2(C(=O)NCC(C)C)CC(=O)N(C(C)C)[C@@H]2c2ccc(CO)cc2)cc1 | -1.02 | -0.691 | -0.083 | -0.293 | -0.625 | -0.517 | -0.0249 | -0.781 (inactive) | 0.272 | 0.271 | 0.493 | 0.588 (inactive) | -2.12 (inactive) | -0.942 (inactive) | -0.219 | 0.538 (inactive) | -0.0193 |  |  |  |
| NC(=O)NCC#Cc1ccc2c(c1)[C@]1(C(=O)N2)[C@H](c2ccc(OCCO)cc2)N2[C@H](c3ccccc3)[C@H](c3ccccc3)OC(=O)[C@H]2[C@@H]1C(=O)Nc1nc2ccccc2s1 | 1.02 | -0.528 | -0.0953 | 0.0777 | -0.442 | -0.214 | -0.748 | 2.5 (inactive) | 0.668 | -0.132 | -0.136 | 2.55 (inactive) | 0.766 (inactive) | 4.18 (inactive) | 0.759 | 2.26 (inactive) | 0.289 |  |  |  |
| COCCNC(=O)C[C@H]1C=C[C@@H](NS(=O)(=O)c2ccc(C)cc2)[C@H](CO)O1 |  |  |  |  |  |  |  |  |  |  |  |  |  |  |  |  |  | inactive | inactive | inactive |
| COCCOC(=O)N1C(=O)[C@@]2(c3cc(C#CCCO)ccc31)[C@H](c1ccccc1OCCO)N1[C@H](c3ccccc3)[C@H](c3ccccc3)OC(=O)[C@H]1[C@@H]2C(=O)NC[C@H](O)c1ccccc1 | -0.138 | 2.15 | -0.105 | 0.365 | 0.3 | 1.12 | 1.06 | -2.36 (inactive) | 0.555 | 0.0623 | 1.56 | -0.524 (inactive) | -1.14 (inactive) | 2.23 (inactive) | 1.29 | 3.51 (inactive) | -0.0898 |  |  |  |
| C=C[C@H](OC)[C@@H](OC(=O)Nc1ccc(OC)cc1)c1ccc(OC)c(O)c1 | 1.46 | -0.68 | -0.209 | -1.29 | -2.83 | 0.272 | 0.843 | 1.51 (inactive) | -1.11 | -0.487 | -1.07 | 0.698 (inactive) | -0.133 (inactive) | 0.551 (inactive) | -0.0649 | 2.09 (inactive) | -0.21 |  |  |  |
| CCCNC(=O)[C@@]1(Sc2ccc(C)cc2)CC(=O)N(Cc2cc(C(F)(F)F)cc(C(F)(F)F)c2)[C@@H]1c1ccc(CO)cc1I | 0.71 | 0.273 | -0.0775 | -0.84 | -0.472 | 1.16 | 0.242 | -1.25 (inactive) | 0.267 | -0.0237 | 0.491 | -5.07 (inactive) | -5.46 (inactive) | -0.894 (inactive) | 1.03 | 3.43 (inactive) | 0.024 |  |  |  |
| C=CCNC(=O)[C@H]1[C@@H]2C(=O)O[C@@H](c3ccccc3)[C@@H](c3ccccc3)N2[C@@H](c2ccccc2OCCO)[C@]12C(=O)N(C(=O)OCCOC)c1ccc(C#CCCO)cc12 | 1.61 | 1.31 | 0.0603 | 0.853 | 0.83 | 0.79 | 1.11 | -4.05 (inactive) | 1.24 | 0.511 | 1.43 | 0.827 (inactive) | -3.06 (inactive) | 3.43 (inactive) | 1.36 | 1.68 (inactive) | 0.994 |  |  |  |
| C=CCOC(=O)[C@H]1[C@@H]2C(=O)O[C@@H](c3ccccc3)[C@@H](c3ccccc3)N2[C@@H](c2ccc(OCCOC(=O)[C@H]3C[C@H]4C(=O)N5CCC[C@H]5C(=O)N4[C@H]3c3cccc(OCCO)c3)cc2)[C@]12C(=O)Nc1ccccc12 | -0.113 | 0.984 | -0.147 | 0.363 | 0.0945 | 1.06 | 1.24 | 0.176 (inactive) | 0.406 | -0.182 | 1.53 | 0.766 (inactive) | -0.347 (inactive) | 2.43 (inactive) | 2.04 | 1.83 (inactive) | 0.103 |  |  |  |
